# Reference: PubChem BioAssay AID2149 (The Scripps Research Institute Molecular Screening Center, 2009)
# The whole screen tested about 2,400 compounds, of which about 1,800 (75%) were called active. So high a share suggests a set chosen from earlier hits. The list is a sample of the results. Values without a mark were called inactive.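 How the source made its calls: active means inhibition above the primary screen limit, the mean inhibition of all tested compounds plus 3 SD (cut at about 25% in these data); inactive means the rest.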
# Test system: tRNA 2'-phosphotransferase TPT1 [Candida albicans SC5314]
# Assay: Candida albicans TPT1 inhibitors, confirmation, biochemical, fluorescence polarization, triplicate (AID 2149)
# Settings: recombinant caTPT1, fluorescence polarization, RNase T1 coupled; at 5 µM; stronger effect = higher value
row,SMILES,inhibition
1,CCN1C(=O)C(=Cc2c(C)n(CC(=O)NCC3CCCO3)c3ccccc23)C(=O)N(CC)C1=S (centres undefined),18.6%
2,COc1ccccc1N=Nc1c(O)[nH]c(=S)[nH]c1=O,64.9% (active)
3,O=C1NC(=O)N(Cc2ccco2)C(=O)/C1=C\c1ccc(-c2ccc(F)cc2)o1,11.4%
4,O=C1CC(=O)N(Cc2ccccc2)C(=O)N1CCCCCCN1C(=O)CC(=O)N(Cc2ccccc2)C1=O,25.7% (active)
5,COc1ccc(N2C(=O)/C(=C/c3ccco3)C(=O)NC2=S)cc1,27.9% (active)
6,O=C1NC(=O)N(Cc2ccco2)C(=O)/C1=C\c1cccn1CCOc1ccccc1,6.57%
7,CCCCC(=O)N/N=C/c1c(O)n(CC)c(=S)n(CC)c1=O,98.8% (active)
8,CC(C)n1c(=O)c(C=Nc2ccc(Br)cc2)c(O)n(Cc2ccco2)c1=O,17.1%
9,CC/C(=N\NC(=O)c1ccccc1O)c1c(O)n(Cc2ccccc2)c(=O)[nH]c1=O,21.9%
